In PubChem BioAssay (NCATS):
“And” between values parts separate entries of the source, which are not always exact repeats. Equal values may be shown once. Results filed as inconclusive are left out. Where a call stands in place of a potency, no number is given. The source made the active and inactive calls. Unless noted, the call rests on the fitted dose curve; in most records, active means well fitted curve in the direction sought with a large enough effect; inconclusive means small, poorly fitted or top-dose-only effect, or another doubt; inactive means no such curve, though single readings can be large; an effect the other way counts as inactive or inconclusive.

Columns and labels:
[1] = P-glycoprotein substrates identified in KB-8-5-11 adenocarcinoma cell line, qHTS therapeutic library screen (AID 1346987); further: nearly all actives have a fitted effect of over 65% in size; further: potency means the concentration at half of the fitted maximal effect
Outline: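 Compounds are pinned in dose-response onto KB-8-5-11 cells (500 cells/well, colchicine-free medium) and left 72 h at 37 degree C. CellTiter-Glo luminescence then yields AC50 values.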

[2] = NS1 protein of Zika virus - qHTS assay to identify small molecule inhibitors in human HEK 293 cells (AID 1347053); further: nearly all actives have a fitted effect of over 55% in size
Outline: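 In this cell-based screen, HEK 293 cultures received compound for one hour before Zika MR766 at MOI = 0.5. NS1 was quantified 24 hours later by TR-FRET, normalized to virus-free wells and infected wells.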

[3] = qHTS of pediatric cancer cell lines to identify multiple opportunities for drug repurposing: Primary screen for TC32 cells (AID 1347089); further: nearly all actives have a fitted effect of over 60% in size
Outline: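 In the primary qHTS, MIPE compounds were tested at 11 concentrations (0.78 nM to 46 µM) and NPC compounds at 8 (0.59 nM to 46 µM) on TC32 cells for 48 h. CellTiter-Glo luminescence gave viability.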

[4] = qHTS of pediatric cancer cell lines to identify multiple opportunities for drug repurposing: Primary screen for DAOY cells (AID 1347090); further: nearly all actives have a fitted effect of over 55% in size; further: potency means the concentration at half of the fitted maximal effect
Outline: (§1)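 Cell viability, CellTiter-Glo luminescence; 500-1,000 cells/well, 8- or 11-point titration, 48 h compound exposure at 37 degrees C, 5% CO2. Controls: DMSO neutral, bortezomib 2.3 µM final as positive.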

[5] = qHTS of pediatric cancer cell lines to identify multiple opportunities for drug repurposing: Primary screen for SJ-GBM2 cells (AID 1347091); further: potency means the concentration at half of the fitted maximal effect
Outline: as §1

[6] = qHTS of pediatric cancer cell lines to identify multiple opportunities for drug repurposing: Primary screen for A673 cells (AID 1347092); further: nearly all actives have a fitted effect of over 45% in size; further: potency means the concentration at half of the fitted maximal effect
Outline: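 48 h compound exposure, A673, 500-1,000 cells/well, 37 degrees C/5% CO2. MIPE: 11-point, 0.78 nM-46 µM; NPC: 8-point, 0.59 nM-46 µM (final). Readout CellTiter-Glo luminescence after 15 min RT.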

[7] = qHTS of pediatric cancer cell lines to identify multiple opportunities for drug repurposing: Primary screen for SK-N-MC cells (AID 1347093); further: potency means the concentration at half of the fitted maximal effect
Outline: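 Metabolically active cells were quantified by ATP-dependent luminescence (CellTiter-Glo, 15 min at room temperature) following 48 h treatment. Cells had been plated at 500-1,000 per well and settled for 5 h beforehand.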

[8] = qHTS of pediatric cancer cell lines to identify multiple opportunities for drug repurposing: Primary screen for BT-37 cells (AID 1347094); further: potency means the concentration at half of the fitted maximal effect
Outline: (§2)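 Readout: CellTiter-Glo luminescence, 48 h treatment. Controls DMSO (neutral) and bortezomib 2.3 µM final (positive). Potency and efficacy taken from primary-screen concentration-response curves.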

[9] = qHTS of pediatric cancer cell lines to identify multiple opportunities for drug repurposing: Primary screen for NB-EBc1 cells (AID 1347095); further: potency means the concentration at half of the fitted maximal effect
Outline: as §2

[10] = biological target: Atrial natriuretic peptide receptor 1 (Homo sapiens) (UniProt P16066); assay: Natriuretic polypeptide receptor (hNpr1) antagonism - Pilot screen (AID 1347049; calls by dose curve;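 further: HEK293 cells with hNpr1 and GloSensor cGMP luciferase stimulated by 0.1 nM hNppA; agonist-evoked cGMP luminescence read 20 min after hNppA addition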)
Outline: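 Receptor antagonism read as cGMP-dependent luminescence in hNpr1/pGS-40F HEK293 cells: pre-read after 30 min compound exposure, post-read 20 min after hNppA agonist at 0.1 nM final, all at room temperature, protected from light; A-71915 titration as control.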

[11] = biological target: Atrial natriuretic peptide receptor 2 (Homo sapiens) (UniProt P20594); assay: Natriuretic polypeptide receptor (hNpr2) antagonism - Pilot subtype selectivity assay (AID 1347050; calls by dose curve)
Outline: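 Antagonist mode: compounds (LOPAC1280, seven 1:5 dilutions) added 30 min before 1 nM hNppC stimulation of hNpr2-HEK293 cGMP-sensor cells; luminescence read before and 20 min after agonist at ambient temperature.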

[12] = biological target: Parathyroid hormone/parathyroid hormone-related peptide receptor (Homo sapiens) (UniProt Q03431); assay: qHTS for PTHR1 Agonists: Optimization Screen against the NCGC LOPAC library (AID 1347079);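 further: GloSensor cAMP luminescence in HEK-293 GP2 cells expressing human PTHR1 with IBMX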
Outline: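 HEK-293 GP2 cells, PTHR1 + GloSensor cAMP; 3000 cells/well, o/n. Luciferin + IBMX 0.5mM each (stock), 1 hr 37C. Cpd titration, 1 hr 37C. Lum after 15 min RT. Ctrl M-PTH(1-15) top 10uM.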

[13] = Natriuretic polypeptide receptor (hNpr1) antagonism - Pilot counterscreen GloSensor control cell line (AID 1347045; calls by dose curve)
Outline: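 Control counterscreen: luciferase cGMP-biosensor HEK293 cells (no Npr1) received compound for 30 min at room temperature after GloSensor substrate loading. Luminescence was measured before and 20 min after soluble guanylyl cyclase activation by 50 uM nitroprusside.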

[14] = biological target: T1, Tyrosine-protein phosphatase non-receptor type substrate 1 (Homo sapiens) + Leukocyte surface antigen CD47 (Homo sapiens) (UniProt P78324+Q08722); assay: CD47-SIRPalpha protein protein interaction - LANCE assay qHTS validation (AID 1347057; active means well fitted curve in the direction sought with a large enough effect in the signal ratio, with a control signal flat, not every such curve was filed as active; the % refers to the signal ratio)
Outline: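 Inhibition of soluble CD47/SIRPalpha ectodomain association by titrated compounds, measured as 665/615 nm time-resolved FRET ratio after sequential 30 min room-temperature incubations.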

[15] = biological target: T1, Tyrosine-protein phosphatase non-receptor type substrate 1 (Homo sapiens) + Leukocyte surface antigen CD47 (Homo sapiens); assay: CD47-SIRPalpha protein protein interaction - HTRF assay qHTS validation (AID 1347058; active means well fitted curve in the direction sought with a large enough effect in the signal ratio, not every such curve was filed as active; the % refers to the signal ratio)
Outline: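 Soluble extracellular domains (6His-CD47, Avi-tag-biotinylated SIRPalpha) in PBS pH 7.4 with 0.05% IGEPAL CA-630. Compounds were preincubated 30 min at RT with CD47 and anti-His-Eu, then SIRPalpha and SAV-XL665 were added. TR-FRET 665/615 ratio.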

[16] = biological target: T1, Tyrosine-protein phosphatase non-receptor type substrate 1 (Homo sapiens) + Leukocyte surface antigen CD47 (Homo sapiens); assay: CD47-SIRPalpha protein protein interaction - Alpha assay qHTS validation (AID 1347059);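 further: bead proximity luminescence from CD47 binding SIRPalpha after compound preincubation with SIRPalpha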
Outline: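 AlphaScreen signal between CD47-His (12.5 nM) and biotin-SIRPalpha (25 nM) soluble extracellular domains, bead-captured via Ni-NTA and streptavidin. Compounds, in 7-point titrations, met SIRPalpha 30 min before CD47; PBS pH 7.4 with 0.05% IGEPAL.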

[17] = P-glycoprotein substrates identified in KB-3-1 adenocarcinoma cell line, qHTS therapeutic library screen (AID 1346986); conditions: KB-3-1 parental cells viability, CellTiter-Glo, 72 h; at 44.5 µM (top of the series); further: nearly all actives have a fitted effect of over 60% in size
Outline: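 Viability read by CellTiter-Glo after 72 h compound exposure in dose-response of KB-3-1 and KB-8-5-11 (P-gp-high) cells. Hits needed AC50 < 10 uM, >50% maximum response and curve class -1.1 to -2.4. Cherry-picks retested ± tariquidar, including pcDNA/MDR-19 HEK-293 pair.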

Chain of Atrial natriuretic peptide receptor 1 (Homo sapiens) (P16066 whole entry, looked up): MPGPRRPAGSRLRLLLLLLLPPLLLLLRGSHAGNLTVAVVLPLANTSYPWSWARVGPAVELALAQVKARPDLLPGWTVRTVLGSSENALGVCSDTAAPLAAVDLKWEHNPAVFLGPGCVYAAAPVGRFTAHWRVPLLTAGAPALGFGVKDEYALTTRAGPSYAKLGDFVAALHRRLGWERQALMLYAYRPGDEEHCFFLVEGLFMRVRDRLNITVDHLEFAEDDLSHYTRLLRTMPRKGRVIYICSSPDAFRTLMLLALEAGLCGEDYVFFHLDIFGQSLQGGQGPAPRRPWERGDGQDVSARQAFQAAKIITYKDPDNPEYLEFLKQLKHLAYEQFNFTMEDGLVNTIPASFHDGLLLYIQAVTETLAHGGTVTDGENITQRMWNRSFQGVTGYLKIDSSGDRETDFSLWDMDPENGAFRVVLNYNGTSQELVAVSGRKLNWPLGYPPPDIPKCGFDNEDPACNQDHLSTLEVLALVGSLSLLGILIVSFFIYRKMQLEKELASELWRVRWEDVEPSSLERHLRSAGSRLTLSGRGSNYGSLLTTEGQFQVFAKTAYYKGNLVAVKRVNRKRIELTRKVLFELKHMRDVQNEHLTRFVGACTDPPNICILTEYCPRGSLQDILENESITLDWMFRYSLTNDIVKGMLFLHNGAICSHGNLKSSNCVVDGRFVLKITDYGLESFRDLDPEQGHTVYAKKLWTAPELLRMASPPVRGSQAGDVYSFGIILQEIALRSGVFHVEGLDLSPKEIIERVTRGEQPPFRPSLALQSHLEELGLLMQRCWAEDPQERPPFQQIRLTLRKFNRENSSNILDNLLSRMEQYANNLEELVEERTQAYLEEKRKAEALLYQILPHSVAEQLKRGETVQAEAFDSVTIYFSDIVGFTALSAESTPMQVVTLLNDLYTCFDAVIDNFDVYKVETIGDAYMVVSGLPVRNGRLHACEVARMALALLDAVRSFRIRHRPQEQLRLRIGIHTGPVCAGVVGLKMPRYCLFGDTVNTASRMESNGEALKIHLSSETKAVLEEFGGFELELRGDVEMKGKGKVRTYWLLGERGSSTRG
T1 sequence (P78324 whole entry, looked up, the tested form may be a part): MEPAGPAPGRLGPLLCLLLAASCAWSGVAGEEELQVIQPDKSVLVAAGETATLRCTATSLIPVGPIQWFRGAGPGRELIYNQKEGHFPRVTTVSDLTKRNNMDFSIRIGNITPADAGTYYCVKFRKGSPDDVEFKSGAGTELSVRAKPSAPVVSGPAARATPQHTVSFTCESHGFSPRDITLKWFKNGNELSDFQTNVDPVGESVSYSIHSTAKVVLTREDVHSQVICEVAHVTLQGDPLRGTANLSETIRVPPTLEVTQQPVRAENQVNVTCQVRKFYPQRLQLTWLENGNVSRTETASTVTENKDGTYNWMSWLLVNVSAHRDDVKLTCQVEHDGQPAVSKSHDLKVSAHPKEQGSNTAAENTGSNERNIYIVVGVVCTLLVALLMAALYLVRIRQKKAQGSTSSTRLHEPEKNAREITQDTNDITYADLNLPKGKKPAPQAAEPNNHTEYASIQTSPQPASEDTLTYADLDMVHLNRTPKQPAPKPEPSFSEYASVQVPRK
T1 sequence (Q08722 whole entry, looked up, the tested form may be a part): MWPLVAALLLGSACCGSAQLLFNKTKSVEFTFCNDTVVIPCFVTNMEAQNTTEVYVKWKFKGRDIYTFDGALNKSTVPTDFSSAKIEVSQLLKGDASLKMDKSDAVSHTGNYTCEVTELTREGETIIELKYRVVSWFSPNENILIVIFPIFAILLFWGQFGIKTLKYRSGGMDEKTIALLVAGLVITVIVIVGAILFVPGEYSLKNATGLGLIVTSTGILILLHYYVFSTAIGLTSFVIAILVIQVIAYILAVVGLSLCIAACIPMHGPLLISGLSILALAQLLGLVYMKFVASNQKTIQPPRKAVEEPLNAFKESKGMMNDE
Chain of Atrial natriuretic peptide receptor 2 (Homo sapiens) (P20594 whole entry, looked up): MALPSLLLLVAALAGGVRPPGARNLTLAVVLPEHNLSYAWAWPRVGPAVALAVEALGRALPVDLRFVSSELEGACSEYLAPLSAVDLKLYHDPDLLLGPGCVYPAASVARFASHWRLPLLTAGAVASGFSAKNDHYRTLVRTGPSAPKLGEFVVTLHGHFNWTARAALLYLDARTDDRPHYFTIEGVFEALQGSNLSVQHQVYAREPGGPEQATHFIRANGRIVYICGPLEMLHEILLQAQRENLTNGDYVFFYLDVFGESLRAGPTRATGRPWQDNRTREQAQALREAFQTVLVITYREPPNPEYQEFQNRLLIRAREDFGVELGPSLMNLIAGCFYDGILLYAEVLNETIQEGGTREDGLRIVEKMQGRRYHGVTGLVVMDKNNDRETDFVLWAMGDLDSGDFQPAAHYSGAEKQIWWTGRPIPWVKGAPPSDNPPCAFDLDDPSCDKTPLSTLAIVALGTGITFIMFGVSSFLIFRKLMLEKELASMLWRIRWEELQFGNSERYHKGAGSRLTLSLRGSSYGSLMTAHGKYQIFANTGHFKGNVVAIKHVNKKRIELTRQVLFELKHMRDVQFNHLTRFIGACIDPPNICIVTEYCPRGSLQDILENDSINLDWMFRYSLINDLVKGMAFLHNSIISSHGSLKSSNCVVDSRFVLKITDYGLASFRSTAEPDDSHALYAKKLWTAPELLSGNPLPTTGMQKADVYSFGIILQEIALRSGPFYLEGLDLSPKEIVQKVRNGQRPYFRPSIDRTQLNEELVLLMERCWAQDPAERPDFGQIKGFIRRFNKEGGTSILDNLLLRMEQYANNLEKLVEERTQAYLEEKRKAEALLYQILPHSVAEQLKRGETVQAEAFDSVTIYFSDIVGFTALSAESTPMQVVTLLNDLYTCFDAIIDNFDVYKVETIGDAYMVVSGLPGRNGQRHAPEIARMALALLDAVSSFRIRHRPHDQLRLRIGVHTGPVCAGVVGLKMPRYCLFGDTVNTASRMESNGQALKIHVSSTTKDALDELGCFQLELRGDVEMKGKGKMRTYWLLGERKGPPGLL
Chain of Parathyroid hormone/parathyroid hormone-related peptide receptor (Homo sapiens) (Q03431 whole entry, looked up): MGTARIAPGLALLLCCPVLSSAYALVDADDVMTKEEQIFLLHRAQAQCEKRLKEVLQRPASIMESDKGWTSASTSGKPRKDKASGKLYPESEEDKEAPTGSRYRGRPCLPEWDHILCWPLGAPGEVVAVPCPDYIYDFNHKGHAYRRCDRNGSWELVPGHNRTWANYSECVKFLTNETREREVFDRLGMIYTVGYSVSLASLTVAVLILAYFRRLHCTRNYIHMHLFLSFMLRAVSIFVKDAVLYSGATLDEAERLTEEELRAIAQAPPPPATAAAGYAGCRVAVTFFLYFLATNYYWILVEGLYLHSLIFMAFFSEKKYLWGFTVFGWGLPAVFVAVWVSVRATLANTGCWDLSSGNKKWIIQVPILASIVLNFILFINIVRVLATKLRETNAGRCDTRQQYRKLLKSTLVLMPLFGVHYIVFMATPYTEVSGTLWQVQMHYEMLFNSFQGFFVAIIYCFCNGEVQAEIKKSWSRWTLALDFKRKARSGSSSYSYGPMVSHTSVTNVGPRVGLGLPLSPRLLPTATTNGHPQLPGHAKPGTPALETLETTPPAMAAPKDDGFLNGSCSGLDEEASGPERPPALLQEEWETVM

Structure (SMILES)	Potency [1]	Potency [2]	Potency [3]	Potency [4]	Potency [5]	Potency [6]	Potency [7]	Potency [8]	Potency [9]	Potency [10]	Potency [11]	outcome [12]	Potency [13]	outcome [14]	outcome [15]	outcome [16]	outcome [17]
NCCCC(O)(P(=O)(O)O)P(=O)(O)O	inactive	inactive	inactive	inactive	inactive	inactive	inactive	inactive	inactive	–	–	–	–	–	–	–	–
Cc1cccc(Nc2ccncc2S(=O)(=O)NC(=O)NC(C)C)c1	inactive	inactive	inactive	inactive	inactive	inactive	inactive	inactive	inactive	–	–	–	–	–	–	–	–
CCN(CC)CC#CCOC(=O)C(O)(c1ccccc1)C1CCCCC1 (stereo unspecified)	inactive	inactive	inactive	–	–	inactive	inactive	inactive	inactive	inactive	inactive	inactive	–	–	–	–	–
C[C@@H]1C[C@H]2[C@@H]3CCC4=CC(=O)C=C[C@]4(C)[C@@]3(Cl)[C@@H](O)C[C@]2(C)[C@@]1(OC(=O)c1ccco1)C(=O)CCl	inactive	inactive	inactive	18.7 µM (active)	9.35 µM (active)	590 nM (active)	2.96 µM (active)	21.7 µM (active)	11.8 µM (active)	–	–	–	–	–	–	–	–
COc1ncnc(NS(=O)(=O)c2ccc(N)cc2)c1OC	inactive	inactive	inactive	inactive	inactive	inactive	inactive	inactive	inactive	–	–	–	–	–	–	–	–
O=C(O)C1CCCN(CCC=C(c2ccccc2)c2ccccc2)C1 (stereo unspecified)	inactive	inactive	inactive	inactive	inactive	–	–	inactive	inactive	inactive	inactive	inactive	inactive	inactive	inactive	inactive	–
COc1cc2ncnc(Nc3cccc(Cl)c3)c2cc1OC	8.33 µM (active) and 16.4 µM (active)	inactive	–	–	–	–	–	21.7 µM (active)	–	inactive	inactive	–	inactive	inactive	–	inactive	–
Nc1nc(N)c2nc(CNc3ccc(C(=O)NC(CCC(=O)O)C(=O)O)cc3)cnc2n1 (stereo unspecified)	37.2 nM (active)	inactive	–	inactive	0.0833 µM (active)	–	0.0166 µM (active)	0.0485 µM (active)	–	inactive	inactive	inactive	inactive	inactive	–	inactive	–
CS(=O)(=O)c1ccc([C@@H](O)[C@@H](CO)NC(=O)C(Cl)Cl)cc1	inactive	inactive	inactive	inactive	inactive	inactive	inactive	inactive	inactive	–	–	–	–	–	–	–	–
CC(C)NCC(O)c1ccc(NS(C)(=O)=O)cc1 (stereo unspecified)	inactive	inactive	inactive	–	inactive	–	10.5 µM (active)	inactive	–	inactive	inactive	inactive	inactive	inactive	inactive	inactive	–
COc1ccc(C(=O)CC(=O)c2ccc(C(C)(C)C)cc2)cc1	inactive	inactive	–	–	–	–	–	–	–	–	–	–	–	–	–	–	–
O=C(O)c1cc(=O)[nH]c(=O)[nH]1	inactive	inactive	inactive	inactive	inactive	inactive	inactive	inactive	inactive	–	–	–	–	–	–	–	–
C[C@@H]1CN(c2c(F)c(N)c3c(=O)c(C(=O)O)cn(C4CC4)c3c2F)C[C@H](C)N1	inactive	inactive	inactive	inactive	inactive	inactive	inactive	inactive	inactive	–	–	–	–	–	–	–	–
O=C(N[C@H](CO)[C@H](O)c1ccc([N+](=O)[O-])cc1)C(Cl)Cl	–	inactive	–	inactive	inactive	inactive	inactive	inactive	inactive	–	–	–	–	–	–	–	inactive
CCOC(=O)[C@H](CCc1ccccc1)N[C@H]1CS[C@H](c2cccs2)CN(CC(=O)O)C1=O	inactive	inactive	inactive	–	–	–	–	–	–	–	–	–	–	–	–	–	–
CNS(=O)(=O)Cc1ccc2[nH]cc(CCN(C)C)c2c1	inactive	inactive	inactive	inactive	inactive	inactive	inactive	inactive	inactive	–	–	–	–	–	–	–	–
CCCCOc1ccc(CC(=O)NO)cc1	–	inactive	inactive	–	–	16.8 µM (active) and 2.96 µM (active)	7.43 µM (active)	19.5 µM (active)	18.7 µM (active)	–	–	–	–	–	–	–	inactive
COc1c(N2CCNC(C)C2)c(F)cc2c(=O)c(C(=O)O)cn(C3CC3)c12 (stereo unspecified)	–	inactive	inactive	–	inactive	inactive	inactive	inactive	inactive	–	–	–	–	–	–	–	inactive
NNC(=O)c1ccncc1	inactive	inactive	inactive	inactive	inactive	inactive	inactive	inactive	–	–	–	–	–	–	–	–	–
COc1cnc(NS(=O)(=O)c2ccc(N)cc2)nc1	–	inactive	inactive	inactive	inactive	–	–	inactive	inactive	–	–	–	–	–	–	–	inactive
COCCCOc1cc(C[C@@H](C[C@H](N)[C@@H](O)C[C@H](C(=O)NCC(C)(C)C(N)=O)C(C)C)C(C)C)ccc1OC	inactive	inactive	inactive	inactive	inactive	inactive	inactive	inactive	inactive	–	–	–	–	–	–	–	–
